Abeta rescue: qHTS for compounds that reverse cellular toxicity of Amyloid beta (A-beta) peptide in yeast: Primary Screen. actives 0.063% (n = 410,000). AID 1347071, 2019. Potency, µM (titrated, usually from 46.1 µM), actives largely listed as activators. yeast expressing A-beta42, growth rescue, OD600, 48 h; response scale: 0% DMSO, 100% iron-clioquinol control; further: potency means the concentration at half of the fitted maximal effect; nearly all actives have a fitted effect of over 55% in size
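Growth rescue measured by 600 nm absorbance after 48 h yeast culture at 30 C with compound. Values normalized between DMSO and an equimolar ferric chloride plus clioquinol control.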
FUS suppressor: qHTS for Suppressors of FUS Proteinopathy: Primary screen using FUS-linked yeast assay; Potency, µM (top dose mostly 76.6 µM), most hits filed as activators; AID 1347120, 2019; S. cerevisiae FUS-expressing, growth rescue, OD600, 24 h; actives 0.24% (n = 390,000);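 further: potency means the concentration at half of the fitted maximal effect; plate controls were DMSO vehicle for no effect and reference control for full effect; nearly all actives have a fitted effect of over 55% in size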
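Absorbance at 600 nm, taken 24hr after compound addition, measured rescue of FUS-yeast growth at 30C. Induction used 2% galactose with seeding at OD 0.005. Controls: CP55940 from 92uM final, DMSO only.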
TDP-43 yeast inh: qHTS of TDP-43 Inhibitors; AID 652104, 2013; actives 1.8% (n = 410,000); Potency, µM (highest dose often 46.1 µM), inactives show top-dose growth rescue (activation), most hits filed as activators; TDP-43 expressing yeast growth rescue, BacTiter-Glo, 24 h; further: potency means the concentration at half of the fitted maximal effect; % of control where 0% means no effect; nearly all actives have a fitted effect of over 50% in size
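Yeast cells expressing TDP-43 under galactose induction are exposed to compounds for 24 hr at 30 deg C. BacTiter-Glo luminescence measures growth, so protective compounds score as activators.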
CCT chaperon mod: High-Throughput Screening for Modulators of Cytosolic Chaperonin Activity; purified chaperonin ATPase assay, HTRF ADP detection, 30 min; activity change, % (test concentration not listed), hits read low; actives 0.3% (n = 360,000); AID 651819, 2012; in the data active means activity change below about -30%; further: on the % scale 0 is the no-effect control and ±100 the full control effect
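Enzyme 40 or 20 nM (batch-dependent) in Tris pH 7.4/KCl/MgCl2/DTT; cpd 76 uM single point; ATP 10 uM; 30 min 37 °C; Transcreener ADP HTRF detection, 30 min RT; ratio 665/615.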
aSyn yeast inh: qHTS of alpha-syn Inhibitors; Yeast expressing alpha-synuclein, growth rescue, BacTiter-Glo, 24 h; Potency, µM (top dose mostly 46.1 µM), for the others: top-dose growth rescue (activation), actives largely listed as activators; actives 0.14% (n = 370,000); further: potency means the concentration at half of the fitted maximal effect; % of control where 0% means no effect; nearly all actives have a fitted effect of over 65% in size
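Readout is rescue of growth in alpha-synuclein-expressing yeast, so inhibitors of toxicity appear as activators. Growth after 24 hr at 30 deg C in galactose medium is quantified by luminescence.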
MmCpn inh: Inhibitors of TCP-1 ring complex (TRiC) of Methanococcus maripaludis (MmCpn): qHTS | AID 504842, 2011 | Potency, µM (top dose mostly 76.9 µM), inactives show top-dose activity, negative = inhibition, hits mostly inhibitors | Chaperonin Mm-Cpn (Methanococcus maripaludis) | actives 0.031% (n = 330,000) | purified Mm-Cpn ATPase, ADP Transcreener TR-FRET; further: potency means the concentration at half of the fitted maximal effect; on the % scale 0 is the no-effect control and ±100 the full control effect; nearly all actives have a fitted effect of over 80% in size
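Inhibition of chaperonin ATP hydrolysis is measured as reduced ADP production, detected by competitive TR-FRET in which signal falls with ADP. Final enzyme 25 nM and ATP 10 uM, reacted 30 min at 37°C.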
* = called active by the depositor; i = inactive; ? = inconclusive; / = no result shown. Shown are actives, neighbours in structure and some others; about 2.3% of the full set was active somewhere. Unless noted, the call rests on the fitted dose curve; in most records, active means well fitted curve in the direction sought with a large enough effect; inconclusive means small, poorly fitted or top-dose-only effect, or another doubt; inactive means no such curve, though single readings can be large; an effect the other way counts as inactive or inconclusive.

SMILES | Abeta rescue | FUS suppressor | TDP-43 yeast inh | CCT chaperon mod | aSyn yeast inh | MmCpn inh
O=C(NNc1ccccc1)c1ccc(Cl)c(Cl)c1 | i | / | 13µM* | -1 | ? | /
Cc1cccc(N2CCN(C(=O)c3c(C)oc4ncnc(N5CCCCC5)c34)CC2)c1C | i | i | 35µM* | / | / | /
CN(C)S(=O)(=O)Oc1ccsc1C(=O)Nc1ccc(Cl)cc1 | i | i | 14µM* | -15 | 0% | 1%
COC(=O)[C@]12C[C@H](CC(=O)NCC3CCCCC3)C(=O)N(Cc3cccc4ccccc34)C1=C[C@H](C1CCCC1)O[C@@H]2C | / | 32µM* | / | / | / | /
Cc1cccc(OCCSc2nncn2C)c1 | i | i | 11% | 0 | 3% | 1%
O=[N+]([O-])c1ccccc1S(=O)(=O)NCc1ccccn1 | / | / | / | / | 1% | /
Cc1ccc(NC(=O)C2CCN(c3ncccn3)CC2)cc1C | / | i | / | / | / | /
O=C(c1ccc(Cl)cc1)N1CCN(C(=O)c2ccco2)CC1 | i | i | -4% | -16 | 2% | -2%
CN(C)c1ccc(/C=C/c2cnnc3ccccc23)cc1 | / | / | / | / | -30% | /
O=C(C1CCC1)N1CCc2cc(S(=O)(=O)N3CCN(c4ccccc4F)CC3)ccc21 | / | i | / | / | / | /
CC(C)(C)Nc1nc(Nc2ccc([N+](=O)[O-])cc2)nc(NC(C)(C)C)n1 | i | i | 15% | 2 | -13% | 1%
C[C@@H]1CN([C@@H](C)CO)C(=O)c2cc(NC(=O)c3ccncc3)ccc2O[C@@H](C)CCCCO[C@@H]1CN(C)C(=O)Cc1ccccc1 | i | i | 12% | -1 | 5% | /
CCCOC(=O)c1ccc(NC(=O)Cc2csc(C)n2)cc1 | i | i | 8% | / | / | /
O=C(NC(=S)Nc1ccc(S(=O)(=O)NC2CCCCC2)cc1)c1cccs1 | ? | ? | 22µM* | -2 | ? | 0%
O=C(Nc1ccc(Cl)cc1)N1CCC(c2nc(-c3ccccc3Cl)no2)CC1 | i | i | 18µM* | 2 | 14% | 1%
CN(C)S(=O)(=O)c1cccc(C(=O)NC2CCSc3ccccc32)c1 (stereo not given) | i | i | -1% | -1 | 9% | 2%
CC(=O)c1ccc(NC(=O)CN2CCN(c3ccccc3)CC2)cc1 | i | i | 8% | -34* | 4% | 0%
Fc1ccccc1N1CCN(c2ncnc3c2nc2n3CCCCC2)CC1 | i | i | ? | / | / | /
O=C(Cn1c(=O)nc(-c2ccccc2)c2cc(Cl)ccc21)N1CCN(c2ccc(F)cc2)CC1 | i | i | 24% | / | / | /
COc1cccc(NC(=O)CN(C)C(=O)/C=C/c2cn(-c3ccccc3)nc2-c2ccc(OC)c(OC)c2)c1 | i | 40µM* | 11% | 1 | 1% | /
CCN1C(=O)[C@H]2[C@@H](c3ccc(-c4ccc(OC)cc4)cc3)N3CCC[C@@]3(C(=O)OC)[C@H]2C1=O | i | 28µM* | ? | -2 | 7% | -10%
O=C(COC(=O)c1cccc(Cl)c1Cl)NCc1cccs1 | i | i | 13µM* | 0 | 0% | 4%
N#Cc1cccc(-c2nnc(SCc3ccccc3C#N)o2)c1 | i | i | 18µM* | -2 | 13% | 1%
CCOC(=O)/C(=N/Nc1ccc(OC)cc1)N1CCCc2ccccc21 | i | i | 13µM* | 1 | 0% | -1%
CCc1ccc(-c2ccc(C(=O)Oc3ccc(Br)cc3)cc2)nc1 | i | i | ? | / | / | /
SMILES | Abeta rescue | FUS suppressor | TDP-43 yeast inh | CCT chaperon mod | aSyn yeast inh | MmCpn inh
COc1ccc(C2Nc3ccc(NC(=O)CO)cc3C(=O)N2Cc2cccc(Cl)c2)cc1COc1ccc(NC(C)=O)cc1 (stereo not given) | / | / | / | / | 0% | /
COC(=O)c1sc(-c2ccc(C(C)(C)C)cc2)cc1NC(=O)CSCC(=O)O | i | 28µM* | 15% | 0 | -22% | -19%
O=C(Nc1cccc(-c2nc3ccccc3s2)c1)C1=COCCO1 | i | / | 20µM* | -2 | -1% | -4%
O=C(Cn1cnc2onc(-c3ccc(F)cc3)c2c1=O)N1CCN(c2ccc(F)cc2)CC1 | i | i | 35µM* | / | ? | /
O=C(Nc1cccc(C(F)(F)F)c1)c1cc(-c2ccco2)on1 | i | i | -2% | -1 | -2% | 0%
COc1ccccc1C(=O)NC1CCCCCCC1 | i | i | 18µM* | -4 | 3% | -1%
CCOC(=O)[C@@]12CCC3=C1N(CCC3)C(=O)[C@H](CC(=O)NCC1CCCCC1)C2 | / | i | / | / | / | /
COc1ccc(N2C(=O)N3[C@H](c4ccc(Cl)cc4)[C@@H]4C(=O)N(C5CCCCC5)C(=O)[C@@H]4[C@]3(C)C2=O)cc1 | i | 28µM* | 10% | -3 | -1% | -1%
c1ccc2[nH]c(NC3=NCCC3)nc2c1 | i | i | 17% | -98* | 0% | 0%
Nc1ccc2c(c1Br)Cc1ccccc1-2 | i | i | 35µM* | -41* | -11% | /
COc1cccc(/C=C/c2nc(C#N)c(N3CCN(C)CC3)o2)c1 | i | i | 5% | / | / | /
O=CNc1ccc(/C=C/c2ccnc3ccccc23)cc1 | / | / | / | / | -2% | /
CC(C)=NOC(=O)c1ccc(-c2ccccc2)cc1 | i | / | 22µM* | -4 | -8% | 2%
COC(=O)C1CCC(CNC(=O)C(Cc2ccc3c(c2)OCO3)NC(C)=O)CC1 (stereo not given) | / | i | / | / | / | /
N/C(=N\OC(=O)N1c2ccccc2Sc2ccccc21)c1ccccc1 | i | i | 3.5µM* | -5 | -73% | -4%
CCN(C(=O)C1CCN(c2ncccn2)CC1)c1ccccc1 | / | i | / | / | / | /
O=C(NCc1nc2ccccc2[nH]1)C1=C[C@H](C2CCCCC2)C[C@H](OCCCCO)O1 | i | i | 9% | -1 | -6% | /
CCOC(=O)N1CCC(N(CCN(C)C)C(=S)Nc2cccc(C)c2)CC1 | i | i | 2% | 0 | -2% | 0%
COc1cc(NC(=O)COc2ccc3c(C)cc(=O)oc3c2C)cc(OC)c1OC | i | i | -2% | 1 | -4% | -4%
O=S1OC(c2ccccc2)c2cc(Cl)ccc21 (stereo not given) | i | i | 13µM* | 0 | -16% | 1%
OC(c1ccc(F)cc1)c1nc(-c2ccncc2)cs1 (stereo not given) | i | i | 9% | -5 | 0% | /
